# CtBP-E1A blk = blocks the CtBP interaction with E1A; AlphaScreen GST-E1A/His-CtBP binding, 1536-well; hits give low values; activity change, % (no concentration beside the values); hit rate 0.49% among 340,000; AID 651724; in the data active means activity change below about -65%; inconclusive means mostly about -30% to -63%; further: on the % scale 0 is the no-effect control and ±100 the full control effect
#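 AlphaScreen with 125 nM GST-E1A and 125 nM His-CtBP (5X stocks) in Tris pH 8.0, 300 mM NaCl, BSA, Tween 20, TCEP. Compounds preincubated 2 h at 37 deg C, then glutathione donor/nickel acceptor beads added for 1 h at 37 deg C in dark.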
# Six1-Eya2 inh = blocks human Six1 binding to Eya2; Q15475+O00167; AlphaScreen GST-Six1/His-Eya2 binding, biochemical; hits give low values; activity change, % (test concentration not listed); hit rate 0.56% among 360,000; in the data active means activity change below about -65%; inconclusive means mostly about -30% to -63%; further: on the % scale 0 is the no-effect control and ±100 the full control effect
#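 Compounds are tested against tagged Six1 and Eya2 proteins bridged by glutathione donor and nickel acceptor beads; after a one-hour incubation at 37 °C without light, AlphaScreen emission is recorded.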
# G9a block = blocks human histone lysine methyltransferase G9a. Q96KQ7. G9a H3K9 monomethylation, AlphaScreen, 2 h. Potency, µM (titrated, usually from 102 µM), inactives show at the highest dose activity, negative = inhibition, usual class: inhibitors. hit rate 8.8% among 350,000; further: potency means the concentration at half of the fitted maximal effect; on the % scale 0 is the no-effect control and ±100 the full control effect; nearly all actives have a fitted effect of over 75% in size
# Target sequence (Q96KQ7 913-1193 limits assumed): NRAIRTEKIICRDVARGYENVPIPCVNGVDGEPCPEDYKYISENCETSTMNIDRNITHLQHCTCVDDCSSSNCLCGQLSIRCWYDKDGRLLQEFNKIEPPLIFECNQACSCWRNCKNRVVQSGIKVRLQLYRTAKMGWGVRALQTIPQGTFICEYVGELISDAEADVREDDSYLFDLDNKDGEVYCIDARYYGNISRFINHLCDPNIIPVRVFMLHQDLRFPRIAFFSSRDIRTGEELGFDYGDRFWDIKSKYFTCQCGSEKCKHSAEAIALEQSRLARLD
#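 Using a bead-based AlphaScreen, monomethylated H3K9 product from 2 h room-temperature reactions (G9a 20 nM, peptide 500 nM, SAM 20 uM) was detected with 0.5 ug/mL rabbit anti-H3K9me1 antibody.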
# HP1b chromo inh = inhibitors of HP1-beta chromodomain binding to methylated histone tails | P83916 | AlphaScreen HP1-beta / biotin-H3K9me3 peptide binding | Potency, µM (titrated, usually from 114 µM), inactives show at the highest dose activity change, negative = inhibition, actives largely listed as inhibitors | hit rate 0.56% among 390,000 | AID 540317; further: potency means the concentration at half of the fitted maximal effect; nearly all actives have a fitted effect of over 70% in size
# Target sequence (P83916 whole entry, looked up): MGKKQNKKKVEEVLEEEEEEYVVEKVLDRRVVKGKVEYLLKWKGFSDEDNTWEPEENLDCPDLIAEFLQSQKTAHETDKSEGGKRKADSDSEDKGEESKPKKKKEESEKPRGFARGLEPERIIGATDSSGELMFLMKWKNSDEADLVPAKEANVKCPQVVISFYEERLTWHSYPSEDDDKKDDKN
#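 AlphaScreen: HP1-beta (50 nM) preformed 30 min with biotin-H3(1-18)K9me3 peptide (50 nM) in PBS pH 7.4, 0.01% Tween-20. Compound added for 30 min at RT, then streptavidin donor/nickel chelate acceptor beads (10 ug/mL) for 30 min.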
# JMJD2A Tudor = blocks the human JMJD2A Tudor domain | O75164 | AlphaScreen JMJD2A-Tudor / H3K4me3 peptide binding | Potency, µM (titrated, usually from 114 µM), without a hit: top-dose activity change, negative = inhibition, actives largely listed as inhibitors | hit rate 4.4% among 390,000; further: potency means the concentration at half of the fitted maximal effect; on the % scale 0 is the no-effect control and ±100 the full control effect; nearly all actives have a fitted effect of over 50% in size
# BAZ2B inh = blocks human BAZ2B; Q9UIF8; AlphaScreen BAZ2B-H3K14Ac peptide displacement; Potency, µM (top dose mostly 114 µM), for the others: at the highest dose activity change, negative = inhibition, actives largely listed as inhibitors; hit rate 4.4% among 360,000; further: potency means the concentration at half of the fitted maximal effect; on the % scale 0 is the no-effect control and ±100 the full control effect; nearly all actives have a fitted effect of over 60% in size
#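 Protein-peptide AlphaScreen: BAZ2B 50 nM, b-H3K14Ac 50 nM, 1x PBS pH 7.4 + 0.01% Tween-20. Preincubation 30 min RT; cpd 30 min RT (top 110 uM); beads 20 min RT, light-protected.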
# Active calls of the source: *; ? = inconclusive; nt = not tested or not shown; [ ] = another dose, or the depositor's remark. Most compounds without a hit are left out; they make up all but 10% or so of the library. Unless noted, the call rests on the fitted dose curve; in most records, active means well fitted inhibition curve with a large enough effect; inconclusive means small, poorly fitted or top-dose-only effect; inactive means no such curve, though single readings can be large or run the other way.
SMILES,CtBP-E1A blk,Six1-Eya2 inh,G9a block,HP1b chromo inh,JMJD2A Tudor,BAZ2B inh
COc1cccc(-c2nc3c(c(SCC(=O)Nc4cccc(C)c4C)n2)Cc2c(CO)cnc(C)c2O3)c1,nt,nt,-18.1%[59 µM],16.8%,-7.7%,?
C=C(C(=O)Oc1ccccc1C(C)(C)C)c1ccccc1,nt,nt,-0.6%[0.501 µM],nt,nt,171.7%
CC(C)=NOc1cc(NC(=O)CCl)cc([N+](=O)[O-])c1,-18.0,0.7,56.2µM*,41.8%,-12.3%,-11.0%
O=C(NC1CCCCC1)/C(=N\O)c1ccccn1,4.4,6.1,50.1µM*,-1.2%,?,-31.4%
Cc1cc(C)c(-n2c(C)cc(/C=C3/NC(=O)NC3=O)c2C)c(C)c1,-2.5,-13.4,?,?,?,50.1µM*
CCc1ccc(CCC(=O)Nc2nc(CC(C)=O)ns2)o1,-3.7,0.1,70.8µM*,10.9%,?,-10.0%
O=C(C1=C(O)C(=O)N(c2nccs2)C1c1ccccc1)c1cc2ccccc2o1 (stereo not given),-0.8,-4.6,3.55µM*,-14.1%,-31.7%,39.8µM*
CC(=O)NC(c1ccc(C(C)C)cc1)c1c(O)ccc2ccccc12 (stereo not given),0.3,-5.0,nt,14.6%,-33.1%,nt
Cc1ccc(O)c(C(=O)C=Cc2ccccc2)c1,-22.4,16.5,nt,?,39.8µM*,nt
O=S(=O)(Nc1ccc(F)cc1)c1cccc2nsnc12,0.3,-6.5,19.1%,34.0%,-20.9%,?
CCCCN(C(=O)c1cc(-c2ccco2)nc2ccccc12)c1c(N)n(CCCC)c(=O)[nH]c1=O,-3.8,-2.3,?,-23.3%,?,?
O=C(COC(=O)c1cnccn1)N=c1sccn1Cc1ccccc1Cl,1.5,-6.0,56.2µM*,13.9%,-17.8%,-0.3%
CC(C)N(C(=O)Nc1ccc2nsnc2c1)C(C)C,?,0.3,nt,-13.8%,79.4µM*,-1.2%
C=CCn1c(C(C)NC(=O)c2cccs2)n[nH]c1=S (stereo not given),0.5,2.9,15.8µM*,2.1%,17.8µM*,0.3%
Cc1ccc(Cn2c(CNS(=O)(=O)c3cccc([N+](=O)[O-])c3)nc3cccnc32)cc1,nt,nt,39.9%[59 µM],17.5%[57 µM],-31.6%,-17.8%
COc1ccc2[nH]c(=O)cc(C(=O)O)c2c1,20.0,-11.4,35.5µM*,-6.7%,?,50.1µM*
CCCC(=O)N=C1SC2CS(=O)(=O)CC2N1c1ccc(-c2nc3ccc(C)cc3s2)cc1 (stereo not given),4.7,-5.6,-13.1%,34.6%,-4.1%,10.5%
O=C(O)c1ccc(NC(=O)c2cccc(C(=O)Nc3ccc(C(=O)O)cc3)n2)cc1,nt,-26.2,22.4µM*,57.7%,?,-33.6%
COC(=O)c1sccc1NC(=O)c1cccnc1,-11.6,-5.9,1.4%[59 µM],-1.4%,89.1µM*,3.4%
Oc1ccc2ccccc2c1CN1CCN(c2ccccc2F)CC1,-2.7,-1.4,28.2µM*,73.4%,-5.6%,10.3%
CCS(=O)(=O)Nc1cccc(C2=NN(S(=O)(=O)c3ccc(F)cc3)C(c3cccs3)C2)c1 (stereo not given),-17.9,-20.7,-29.1%[59 µM],31.1%,-14.0%,-11.2%
CCNC(=O)Cc1ccc(NC(=O)N2CCCCc3ccccc32)cc1,nt,nt,0.1%[59 µM],51.0%,0.3%,-1.1%
CSc1nc(N(C)CCO)c2sc3nc(-c4ccco4)c4c(c3c2n1)CCC4,-25.0,?,15.4%[0.0925 µM],-60.0%,25.1µM*,50.1µM*
CCOC(=O)C1Cc2cc3c(cc2C1=O)CC(C(=O)OCC)C3=O (stereo not given),nt,nt,35.5µM*,nt,nt,-26.7%

# Assay outcomes as filed in PubChem.
